# Tested on: Pectobacterium parmentieri SCC3193
# Assay: DuctApe activity index (growth/respiration on compound as sole nutrient source, blank-subtracted) (activity index (0-3)); higher = stronger utilization of the compound, active = 3 or more
# Conditions: nutrient role (plate category): carbon
# Protocol: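 Biolog Phenotype Microarray plates PM1, PM2A (carbon), PM3 (nitrogen) and PM4 (phosphorus/sulfur) inoculated with P. parmentieri SCC3193 in M9-C minimal salts medium with Biolog dye A, and read in the OmniLog for 46 h. Each well was tested in triplicate and the experiment was run twice. DuctApe computed a blank-subtracted activity index (AV, 0-3) from the mean curves; growth is positive at AV >= 3 and negative at AV <= 2.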
row,SMILES,DuctApe activity index
1,N[C@@H](C(=O)O)[C@@H](O)[C@H](O)[C@H](O)CO [D-Glucosaminic acid],0 (inactive)
2,O=C(CO)[C@@H](O)[C@H](O)[C@@H](O)C(=O)O [5-Keto-D-Gluconic acid],0 (inactive)
3,"CC(O)C(C)O (stereo not drawn) [2,3-Butanediol]",0 (inactive)
4,CCCCCCCCCC(=O)O [Capric acid],0 (inactive)
5,OC[C@H]1O[C@H](O[C@H]2O[C@H](CO)[C@@H](O)[C@H](O)[C@H]2O)[C@H](O)[C@@H](O)[C@@H]1O [D-Trehalose],3 (active)
6,COC(=O)[C@@H](C)O [D-Lactic acid Methyl Ester],1 (inactive)
7,COC(=O)C(C)=O [Methylpyruvate],3 (active)
8,O=C(O)CCC(=O)C(=O)O [a-Ketoglutaric acid],0 (inactive)
9,CC(O)(CC(=O)O)C(=O)O (stereo not drawn) [Citramalic acid],0 (inactive)
10,NC(=O)CCC(=O)O [Succinamic acid],3 (active)
11,O=C(O)[C@@H](O)[C@H](O)C(=O)O [D-Tartaric acid],0 (inactive)
12,OC[C@H]1OC(O)[C@@H](O)[C@@H](O)[C@@H]1O (stereo partly drawn) [D-Mannose],3 (active)
13,OC[C@H]1O[C@@H]2O[C@H]3[C@H](O)[C@@H](O)[C@@H](O[C@H]4[C@H](O)[C@@H](O)[C@@H](O[C@H]5[C@H](O)[C@@H](O)[C@@H](O[C@H]6[C@H](O)[C@@H](O)[C@@H](O[C@H]7[C@H](O)[C@@H](O)[C@@H](O[C@H]8[C@H](O)[C@@H](O)[C@@H](O[C@H]9[C@H](O)[C@@H](O)[C@@H](O[C@H]1[C@H](O)[C@H]2O)O[C@@H]9CO)O[C@@H]8CO)O[C@@H]7CO)O[C@@H]6CO)O[C@@H]5CO)O[C@@H]4CO)O[C@@H]3CO [g-Cyclodextrin],0 (inactive)

# Source: the supplement of paper PMC6518042
